HT1080 IDH1KD tx – HT-1080 IDH1 knockdown cell toxicity (counter line). Potency, µM (top dose mostly 46.1 µM), inactives show at the top dose activity, negative = toxicity, hits mostly cytotoxic. HT-1080 IDH1 knockdown viability, ATP luminescence, 48 h. 360,000 compounds, 2% hits;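 also: 0% = DMSO wells and -100% = cell-free medium wells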
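Luminescent ATP read-out (CellTiter-Glo, 10 min at room temperature) after 48 h compound exposure at 37 °C gave viability of IDH1-knockdown HT-1080 cells. Activity was normalised to DMSO and cell-free wells, then fitted as concentration-response curves.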
HepG2 viability – kills HepG2 cells in TGF-b inhibitor counter-screen | HepG2 CAGA-GFP viability, ATP luminescence, 18 h | Potency, µM (top dose mostly 46.1 µM), for the others: at the highest dose activity change, negative = cytotoxicity, most hits filed as cytotoxic | 410,000 compounds, 0.76% hits | AID 588856
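CellTiter-Glo luminescence gave cytotoxicity after 18 hours at 37 degrees C. The cells were HepG2 CAGA-GFP in 1% FBS DMEM, stimulated with 500 pg/mL TGF-beta after compound addition. %Activity was normalised to no-cell wells (complete cell-killing) and DMSO (no toxicity), and curves were fitted and classified.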
HT1080-NT tox – kills 2HG-producing HT-1080-NT fibrosarcoma cells | HT-1080-NT fibrosarcoma viability, CellTiter-Glo ATP luminescence, 48 h | Potency, µM (titrated, usually from 46.1 µM), without a hit: top-dose activity, negative = less viability, most hits filed as cytotoxic | 360,000 compounds, 1.6% hits | AID 686970;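 also: NT is the 2HG producing partner of a matched IDH1 knockdown line; 0% = DMSO-treated cells and -100% = media-only wells without cells; nearly all actives have a fitted effect of over 55% in size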
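Toxicity toward the 2HG-producing NT line was scored as %Activity, normalised to DMSO and no-cell wells, from CellTiter-Glo luminescence after 48 hours' treatment.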
DT40 TDP1 CPT – DT40-hTDP1 cell growth loss with CPT | AID 686979 | 420,000 compounds, 12% hits | chicken DT40 Tdp1-/-;hTDP1 cells + 20 nM CPT, ATP luminescence, 48 h | Potency, µM (titrated, usually from 46.2 µM), for inactives: at the top dose activity change, negative = growth inhibition, actives largely listed as inhibitors; also: % is scaled to controls: 0 for no effect and ±100 for the full control effect; nearly all actives have a fitted effect of over 55% in size
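Cell growth measured by CellTiter-Glo luminescence after a minimum 48 h, 37 C compound exposure with 20 nM CPT in Tdp1-knockout DT40 cells stably expressing hTDP1, seeded 400/well; qHTS titration format.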
TDP1 cell noCPT – qHTS for Inhibitors of human tyrosyl-DNA phosphodiesterase 1 (TDP1): qHTS in cells in absence of CPT | DT40 Tdp1-/- hTDP1 cells, no CPT, ATP luminescence, 48 h | Potency, µM (series often up to 46.2 µM), for inactives: at the highest dose activity change, negative = growth inhibition, hits mostly inhibitors | 420,000 compounds, 15% hits | AID 686978, 2013; also: % is scaled to controls: 0 for no effect and ±100 for the full control effect; nearly all actives have a fitted effect of over 55% in size
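Readout: luminescence from CellTiter-Glo after 30 min in the dark at RT. Cells: DT40 Tdp1-/- with stable hTDP1, 400/well. Exposure: compounds alone, ≥48 hr, 37 °C.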
TGFb SMAD3 inh – TGF-b pathway inhibition; HepG2 CAGA-GFP TGF-b/SMAD3 reporter, GFP fluorescence, 18 h; TGF-beta stimulated, 500 pg/mL final; Potency, µM (series often up to 46.1 µM), for inactives: top-dose activity, negative = inhibition, hits mostly inhibitors; 410,000 compounds, 1.2% hits; AID 588855; also: % is scaled to controls: 0 for no effect and ±100 for the full control effect; nearly all actives have a fitted effect of over 65% in size
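First, reporter cells (HEPG2 CAGA-GFP) rested 2 h at 37 degrees C. Next, compounds were pinned in and TGF-beta added to 500 pg/mL final. After 18 h, GFP was imaged per cell and summed per well.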
An asterisk follows results filed as active; ? = inconclusive; . = no result given. The list is not random: actives were taken first. Their share in the collection is about 17%. Calls follow the shape of the dose curve; as a rule, active = well fitted curve in the direction sought with a large enough effect; inconclusive = small, poorly fitted or top-dose-only effect, or another doubt; inactive = no such curve, though single readings can be large; an effect the other way counts as inactive or inconclusive. Potency is read from the fitted curve at half-maximal effect.

SMILES	HT1080 IDH1KD tx	HepG2 viability	HT1080-NT tox	DT40 TDP1 CPT	TDP1 cell noCPT	TGFb SMAD3 inh
N#Cc1cccc(C(=O)OCC(=O)NCc2ccco2)c1	19.8%	-1.1%	13.9%	-14.7%	20.7%	-12.2%
CN(C)S(=O)(=O)c1cccc(NC(=O)/C=C/c2ccc(S(=O)(=O)N3CCOCC3)cc2)c1	-2.5%	-0.3%	-9.7%	14.6µM*	18.4µM*	-2.0%
COc1ccc(Nc2nc(N)c3cc(OC)c(OC)cc3n2)cc1	.	-81.4%	.	?	18.4µM*	?
Cc1cccn2c(=O)c3cc(C(=O)NCCN4CCOCC4)c(=N)n(CCc4ccccc4)c3nc12	0.5%	0.9%	-11.4%	?	23.1µM*	-3.7%
O=C(NCc1ccco1)c1ccccc1NS(=O)(=O)c1ccc(Br)s1	-11.9%	-40.9%	-11.7%	?	?	?
Cc1cccc(C(=O)NC2CCN(CC(=O)NCc3ccccc3F)CC2)c1	-5.8%	-1.9%	-9.7%	9.8%	-12.7%	1.9%
Cc1cc(F)ccc1NC(=O)C1CCCO1 (stereo not drawn)	-5.4%	-0.7%	14.0%	20.2%	-2.2%	9.9%
COc1ccc(NC(=O)C2COc3ccccc3C2)cc1Cl (stereo not drawn)	.	-2.1%	.	18.4µM*	16.4µM*	19.2%
COc1ccccc1/C=N/NC(=O)c1cc2c(OC)c(OC)ccc2[nH]1	4.11µM*	-1.8%	7.31µM*	4.11µM*	3.26µM*	-10.3%
COc1ccc(CN(C)C[C@H]2Oc3c(NC(=O)Nc4ccccc4)cccc3C(=O)N([C@H](C)CO)C[C@@H]2C)cc1	-2.9%	-11.9%	-6.9%	16.4µM*	29.1µM*	-3.2%
CC(=O)Nc1ccc(N2CCN(Cc3ccccc3F)CC2)cc1	-6.3%	-30.4%	-12.6%	-9.7%	-15.8%	-3.2%
C(=N\Nc1nc(-c2ccccc2)cs1)/c1cccs1	-22.4%	-9.7%	-1.1%	?	?	-10.6%
COc1cc2oc(=O)cc(-c3ccc(-c4ccc(CO)cc4)cc3)c2c(OC)c1OC	-8.6%	-30.3%	-9.7%	20.6µM*	18.4µM*	3.6%
Cc1[nH]n(-c2cccc3ccccc23)c(=O)c1C=Nc1ccc2[nH]c(=O)[nH]c2c1	9.7%	15.3%	13.4%	-8.3%	-14.1%	-6.7%
Cc1ccc(S(=O)(=O)N(C)C)cc1-n1c(SCC(=O)Nc2ccc(F)cc2)nc2ccccc2c1=O	-17.2%	-36.4%	-1.7%	?	?	-1.3%
COc1cccc(-c2cncnc2N(C)Cc2ccco2)c1	.	.	.	-10.7%	-17.0%	.
COC(=O)C1=C[C@@H](C(=O)OC)C2C3=C(C(=O)[C@@]2(C)NC(=O)c2ccccc2)[C@H](C)n2c(=O)n(C)c(=O)n2[C@@H]3C1 (stereo partly drawn)	.	1.9%	.	.	.	-17.8%
Nc1nc2ccccc2n1CCOc1ccc(Cl)cc1	?	-40.0%	?	?	?	?
CC1(C)C(C=C(Cl)Cl)C1C(=O)Nc1ccc([N+](=O)[O-])cc1 (stereo not drawn)	?	-94.5%	23.1µM*	18.4µM*	16.4µM*	?
O=C(/C=C/c1ccc(Cl)cc1Cl)Nc1ccncc1	-12.8%	-34.2%	5.3%	?	14.6µM*	?
COc1cc(C2CC(=O)Oc3ccc(C(C)(C)C)cc32)cc(OC)c1OC (stereo not drawn)	8.2%	-27.8%	16.9%	-21.1%	-6.8%	1.1%
CCN(CC)c1ccc(/C=N/NC(=O)Cc2nnc(NC(=O)Nc3ccccc3)s2)cc1	14.6µM*	-157.2%	20.6µM*	?	20.6µM*	?

Source: PubChem BioAssay
